The source of these data is PMC4336329 (PLoS ONE, 2015).

About 14,000 (4.5%) of roughly 310,000 compounds showed an effect of 50% or more. The effect is printed as a negative number. The full list was thinned out, with strong results kept by preference.
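Further: peak tail current of the secondary pulse compared with the same well before compound.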

The experiment deals with human ether-à-go-go-related gene (hERG) potassium channel (human, UniProt Q12809). As to the kind of experiment: primary screen, population patch clamp on CHO cells stably expressing hERG; higher = less effect of the substance.
Chain of human ether-à-go-go-related gene (hERG) potassium channel (Q12809 whole entry, looked up): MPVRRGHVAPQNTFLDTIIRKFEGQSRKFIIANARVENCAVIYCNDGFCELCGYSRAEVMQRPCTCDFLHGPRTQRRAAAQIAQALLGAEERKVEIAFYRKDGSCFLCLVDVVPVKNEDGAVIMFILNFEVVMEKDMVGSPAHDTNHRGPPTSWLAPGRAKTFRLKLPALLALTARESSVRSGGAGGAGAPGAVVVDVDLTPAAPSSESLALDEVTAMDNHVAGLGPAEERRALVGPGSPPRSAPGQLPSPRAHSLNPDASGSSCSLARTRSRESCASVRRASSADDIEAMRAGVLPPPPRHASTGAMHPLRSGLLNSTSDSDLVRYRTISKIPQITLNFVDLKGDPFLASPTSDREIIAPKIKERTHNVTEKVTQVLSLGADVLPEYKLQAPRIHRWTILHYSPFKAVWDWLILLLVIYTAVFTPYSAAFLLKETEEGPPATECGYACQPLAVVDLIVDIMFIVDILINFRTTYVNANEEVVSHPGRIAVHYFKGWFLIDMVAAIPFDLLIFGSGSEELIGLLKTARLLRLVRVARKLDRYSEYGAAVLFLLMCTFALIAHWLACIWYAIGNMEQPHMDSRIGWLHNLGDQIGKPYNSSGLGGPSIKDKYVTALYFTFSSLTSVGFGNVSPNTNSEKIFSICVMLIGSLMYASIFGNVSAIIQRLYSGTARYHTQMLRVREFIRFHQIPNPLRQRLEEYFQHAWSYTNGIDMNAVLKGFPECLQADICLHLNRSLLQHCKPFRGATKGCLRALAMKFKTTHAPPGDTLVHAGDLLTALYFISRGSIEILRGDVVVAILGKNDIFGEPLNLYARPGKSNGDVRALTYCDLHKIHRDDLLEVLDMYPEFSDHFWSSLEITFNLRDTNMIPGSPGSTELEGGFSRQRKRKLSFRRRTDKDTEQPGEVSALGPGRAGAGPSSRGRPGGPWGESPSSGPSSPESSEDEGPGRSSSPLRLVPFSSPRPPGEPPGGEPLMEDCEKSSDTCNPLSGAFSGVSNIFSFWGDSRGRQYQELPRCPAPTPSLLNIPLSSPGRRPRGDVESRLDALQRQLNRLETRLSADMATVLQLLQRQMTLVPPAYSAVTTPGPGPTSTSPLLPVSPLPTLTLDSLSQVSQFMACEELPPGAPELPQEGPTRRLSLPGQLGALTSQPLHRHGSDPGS
With `CC1Cc2cc(S(=O)(=O)N3CCCC(C(=O)N4CCCCC4)C3)ccc2N1C(=O)C1CC1` (centres unmarked), the “hERG current change (%, negative = inhibition) at 10uM” value is recorded as -4.84%.
Take `CC(NC(=S)NCCc1ccccc1)C(c1cccs1)N1CCN(C)CC1` (centres unmarked): the “hERG current change (%, negative = inhibition) at 10uM” value is -35.7%.
The figure for `CCOC(=O)N1CCN(c2cc(C)c([N+](=O)[O-])cc2F)CC1` is -8.16%; for `N#Cc1c(-c2ccco2)cc(C2CC2)nc1SCC(=O)c1ccccc1` it is 17.4%; for `CC1=NN(C(N)=S)C(=O)C1N=Nc1ccccc1Cl` (centres unmarked) it is 20.2%.
Consider `O=C(NC1CCCCCC1)C1CCN(S(=O)(=O)c2cnc[nH]2)CC1`, for which the “hERG current change (%, negative = inhibition) at 10uM” value is 8.78%.
Take `Cc1ccc(C(=O)OCc2nnc(-c3ccccc3)o2)cc1S(=O)(=O)N1CCOCC1`: the “hERG current change (%, negative = inhibition) at 10uM” value was -26.7%.
The figure for `CCC(C(=O)NCc1ccco1)n1nc(C)c2c(C)n(-c3ccc(C)cc3)nc2c1=O` (centres unmarked) is -58.9%.
Consider `COc1ccc(Cn2c(-c3ccc(Br)cc3)c[n+]3ccccc23)cc1.[Br-]`, for which the “hERG current change (%, negative = inhibition) at 10uM” value is listed as -8.08%.
The figure for `CCC1Nc2ncnc(N3CCN(c4ccccn4)CC3)c2N(Cc2ccc(Cl)cc2)C1=O.O=C(O)C(F)(F)F` (centres unmarked) is -73.8%.
Then `Cc1ccc2cc3c(nc2c1)N(c1ccccc1)CC3`, with 2.24%.
Then `COc1ccc(N2CCN(C(C)C(=O)Nc3nnc(C)s3)CC2)cc1.Cl` (centres unmarked), with -1.41%.
Consider `Cc1ccccc1C(=O)N1CC(=O)Nc2ccc(F)cc2C1c1ccc(F)cc1` (centres unmarked), for which the “hERG current change (%, negative = inhibition) at 10uM” value was -16.1%.
Regarding `CC1CN(S(=O)(=O)c2ccc(F)cc2)CN1C(=O)N1CCOCC1` (centres unmarked), the “hERG current change (%, negative = inhibition) at 10uM” value is 17.6%.
`Oc1ccc(N2CCN(Cc3ccc(OCCCN4CCCCC4)cc3)CC2)cc1`: the “hERG current change (%, negative = inhibition) at 10uM” value amounted to 5.11%.
The figure for `Br.Cn1c(=N)n(CC(=O)c2ccccc2)c2ccccc21` is -12.4%.
Take `O=C(NC1CC1)c1ccc2c(Cl)c3c(nc2c1)CCCC3`: the “hERG current change (%, negative = inhibition) at 10uM” value was -63.7%.
Then `c1ccc2c(c1)OCCOCCOCCOCCOc1ccccc1OCCOCCOCCO2`, with -62.1%.
Then `O=C(CN1C(=O)NC2(CCCCC2)C1=O)N1CCN(S(=O)(=O)c2ccccc2)CC1`, with 13.8%; and `O=C(NCCCN1CCOCC1)c1cc(-c2ccc(Br)cc2)nc2ccccc12`, with -39.7%; and `O=C(Nc1cccc(F)c1)c1cc(-c2ccco2)nc2ccccc12`, with 9.26%.
`Cc1ccccc1C(=O)Nc1ccnn1C1CCN(Cc2cnn(C)c2)CC1`: the “hERG current change (%, negative = inhibition) at 10uM” value was -26.5%.
The figure for `CN(C)CCN(C(=O)c1cccc(Cl)c1)c1nc2c(Cl)cccc2s1.Cl` is -52.6%.
The figure for `CCOc1ccccc1CN1CCN(Cc2nc3ccccc3s2)CC1CCO` (centres unmarked) is -74.8%; for `CC(=O)c1ccc(OCC(=O)OC(C)C(=O)NC2CCCCC2C)cc1` (centres unmarked) it is 26.9%.
Take `CNCCCOc1ccc(Cl)cc1C(C)(C)C.O=C(O)C(=O)O`: the “hERG current change (%, negative = inhibition) at 10uM” value was -20.6%.
The figure for `Cc1ccc(C(=O)N/C(=C\c2ccc([N+](=O)[O-])cc2)C(=O)NCCc2ccccc2)cc1` is -33.8%; for `O=C(C1CCCN(S(=O)(=O)c2ccc(Br)cc2)C1)N1CCOCC1` (centres unmarked) it is -13.8%; for `O=C(CSc1ccccn1)Nc1cccc(NC(=O)CSc2ccccn2)n1` it is -11.9%.
The figure for `O=C(O)c1ccc(NC(=O)C(c2ccccc2)c2ccccc2)cc1` is 14.3%; for `Cc1cc(/C=N/n2cnnc2)c(C)n1-c1ccccc1` it is -4.02%.
On to `Nc1nc2ccccc2cc1S(=O)(=O)c1ccccc1`, for which the “hERG current change (%, negative = inhibition) at 10uM” value is reported as 16%.
In the case of `Cc1ccc2nc(N3CCN(C(=O)c4ccc(F)cc4)CC3)c(C#N)cc2c1`, the “hERG current change (%, negative = inhibition) at 10uM” value was -73.6%.
Then `O=C(CC1SC(=O)N(c2ccccc2)C1=O)Nc1cccc2ccccc12` (centres unmarked), with 11.7%.
Take `Cc1ccc(C)c(C(=O)Nc2c(C(N)=O)oc3ccccc23)c1`: the “hERG current change (%, negative = inhibition) at 10uM” value is on record as 5.52%.
Take `Cc1nc2cc(-c3ccccc3)nn2c(C)c1CCC(=O)N1CCN(c2ccccc2)CC1`: the “hERG current change (%, negative = inhibition) at 10uM” value was -65.7%.
The figure for `C#CCNC(=O)C1CCN(c2cc(C)nc(-c3ccccc3)n2)CC1` is -40.7%; for `Clc1ccc(-c2nc3cnccn3c2Nc2ccc3c(c2)OCO3)cc1` it is -18.4%; for `Cc1ccc(N2C(=O)c3ccccc3C2(O)c2ncc[nH]2)cc1` (centres unmarked) it is 15%.
Consider `COc1cc(CN2CCN(C(=O)Cc3ccccc3)CC2)cc(OC)c1OC.O=C(O)C(=O)O`, for which the “hERG current change (%, negative = inhibition) at 10uM” value is reported as -0.522%.
Then `O=C(c1ccc(Cl)c(S(=O)(=O)NCc2ccco2)c1)N1CCN(c2ccc(F)cc2)CC1`, with -70.3%.
Regarding `Cc1ccc(C)c(NC(=O)c2ccc3c(=O)n4c(nc3c2)CCC4)c1`, the “hERG current change (%, negative = inhibition) at 10uM” value is reported as -25.9%.
Turning to `CCc1ccc(S(=O)(=O)NCCc2cn3cccc(C)c3n2)s1`, the “hERG current change (%, negative = inhibition) at 10uM” value is reported as -16.2%.
Then `O=C(NCCN1CCOCC1)c1cc2c(=O)n3ccccc3nc2n1Cc1ccccc1`, with -5.9%; and `CCn1cc(CN2CCC(n3nccc3NC(=O)c3ccccc3OC)CC2)cn1`, with -71.4%.
As for `CCCc1ccc(C(=O)N2CCN(c3ccccc3OCC)CC2)cc1`, the “hERG current change (%, negative = inhibition) at 10uM” value is reported as -56.3%.
The figure for `Cc1nc2ccccc2c(=O)n1-c1ccc(Cl)cc1Cl` is -0.324%; for `NCC/C=C1/c2ccccc2CSc2ccccc21.O=C(O)/C=C\C(=O)O` it is -3.76%; for `Cc1cc(/C=C2\C(=O)NC(=O)N(Cc3ccccc3Cl)C2=O)c(C)n1-c1ccc(C(=O)O)cc1` it is 46%.
Take `C=CCn1c(SCC(=O)N2CCc3ccccc3C2)nc2ccccc2c1=O`: the “hERG current change (%, negative = inhibition) at 10uM” value is listed as -61.5%.
Then `COc1ccc(C(CNC(=O)C(C)(C)Oc2ccc(Cl)cc2)N2CCCCC2)cc1` (centres unmarked), with -53.8%; and `CC1CCN(C(=O)CN(c2ccc3c(c2)OCCO3)S(=O)(=O)c2ccccc2)CC1`, with -26.6%.
Then `O=C(COC(=O)c1ccc(F)cc1F)NC1CC1`, with 23%; and `COc1ccc(Cl)c(NCCC(=O)O)c1`, with 15.5%; and `COc1ccc(C(C)(C)C)cc1NC(=S)NCCN1CCOCC1`, with 1.38%.
Then `c1ccc2c(c1)c1cccc3ccc4cccc2c4c31`, with 16.4%; and `C(#CCN1CCOCC1)COCc1ccccc1.Cl`, with 11.1%.
Turning to `O=C(c1cccc([N+](=O)[O-])c1)N1CCN(S(=O)(=O)N2CCCCC2)CC1`, the “hERG current change (%, negative = inhibition) at 10uM” value is listed as -15.2%.
Then `CCSc1nsc(NC(=O)Nc2ccc(F)cc2F)n1`, with 24.1%; and `COc1cc(C)c(CN2CCC(n3nccc3NC(=O)C3CCOC3)CC2)cc1C` (centres unmarked), with -18.2%.
Turning to `COc1ccc(C(Sc2ccccc2)c2ccccc2)cc1OC` (centres unmarked), the “hERG current change (%, negative = inhibition) at 10uM” value was determined as 7.26%.
The figure for `COCCCn1cc(C(=O)c2cc(OC)ccc2OCC(=O)Nc2cc(C)on2)cc(C#N)c1=O` is -53%; for `CC1CCN(C(=O)c2ccc3c(c2)NC(=O)/C(=C/c2ccccc2)S3)CC1` it is 11%; for `O=C(CN1CCCCC1)Nc1ccccc1NC(=O)CN1CCCCC1` it is 3.83%.
Regarding `CCCCc1c(O)c2ccccc2[nH]c1=O`, the “hERG current change (%, negative = inhibition) at 10uM” value is given as 0.685%.
Then `CC(C)CN(CC(C)C)C(=O)c1cccc(S(=O)(=O)N2CCc3ccccc32)c1`, with -24.9%.
For the compound `COc1cc(/C=N/N(C)C2=NS(=O)(=O)c3ccccc32)cc(OC)c1OC`, the “hERG current change (%, negative = inhibition) at 10uM” value was 7.82%.
The figure for `Cc1cc(C(=O)OCC(=O)N2CCCC2)c2ccccc2n1` is -9.04%.
The figure for `CCOc1ccc(NC(=O)CNC(=O)c2ccc(OC)c(OC)c2)cc1` is 0.00778%; for `CCOC(=O)CC(NCc1ccc(OC)c(OCC)c1)c1ccc(C)cc1.Cl` (centres unmarked) it is -39%.
Take `COc1cc([N+](=O)[O-])ccc1NC(=O)C[n+]1ccccc1C.[Cl-]`: the “hERG current change (%, negative = inhibition) at 10uM” value is recorded as 11%.
On to `O=C(COC(=O)c1cc([N+](=O)[O-])ccc1N1CCOCC1)Nc1cccc(F)c1`, for which the “hERG current change (%, negative = inhibition) at 10uM” value amounted to -28.5%.
Then `COC(=O)c1cc2c(ccn2C)n1C`, with 19.5%; and `O=C(NCc1nnc(SC/C=C/c2ccccc2)o1)c1ccco1`, with -5.97%; and `COc1cc(C(=O)NCC(=O)OCCN2C(=O)c3ccccc3C2=O)cc(OC)c1OC`, with 4.2%.
On to `Cc1ccsc1S(=O)(=O)N1CCCC(CCC(=O)NCc2ccccc2F)C1` (centres unmarked), for which the “hERG current change (%, negative = inhibition) at 10uM” value is on record as 5.38%.
Then `O=C(c1cc(-c2ccc(Cl)cc2)nc2ccccc12)N1CCOCC1`, with -68.8%; and `CCCn1c(N)nc2ccccc21`, with 8.05%.
Take `Cc1ccc(N(CC(=O)NCc2ccco2)C(=O)CCC(=O)Nc2nccs2)cc1`: the “hERG current change (%, negative = inhibition) at 10uM” value worked out at -1.5%.
Then `CCN(CC)C1CCN(C(=O)c2ccc(OC3CCN(CCc4ccccc4)CC3)cc2)C1` (centres unmarked), with 2.06%; and `Cc1ccccc1-n1cnc2cc(NCc3cccs3)ccc21`, with -31%; and `CCOc1cc(C(=O)OCC(=O)N(C)c2ccccc2)cc(OCC)c1OCC`, with -17.6%.
On to `COc1cccc(C2NC(=O)NC(C)=C2C(=O)Nc2ccc(C)cc2)c1OC` (centres unmarked), for which the “hERG current change (%, negative = inhibition) at 10uM” value was -6.16%.
For the compound `Cc1ccccc1N1CCN(C2CCCN(C(=O)CCC(=O)N(C)C)C2)CC1` (centres unmarked), the “hERG current change (%, negative = inhibition) at 10uM” value is 9.34%.
The figure for `CCn1c(CSc2nc(C)cc(C)n2)nnc1SCC(=O)Nc1nc(-c2ccccc2)cs1` is -9.09%; for `C(=C\c1ccccc1)/CSc1nnc(-c2ccccc2)n1Cc1ccco1` it is -74.7%.
